From PubChem
Only some compounds are listed: those with a hit (about 1.6% of all), similar ones and a draw of the others.
BJeLR lethal: kills HRASV12-expressing BJeLR cells; BJeLR (HRASV12) viability, CellTiter-Glo ATP luminescence, 48 h; inhibition, % (concentration not given with the values); 300,000 compounds, 0.17% hits; in the data active = inhibition above about 50%
Mtb hypoxia rep: inhibitors of hypoxia-regulated fluorescent reporter in Mycobacterium tuberculosis; AID 1159583; fluorescence inhibition, % (concentration not given with the values); M. tuberculosis hypoxia-regulated fluorescent reporter, fluorescence; 300,000 compounds, 0.1% hits; in the data active = fluorescence inhibition mostly above about 23%, no sharp cut-off; inactive = mostly below about 17%
RN4220 kill: kills Staphylococcus aureus RN4220; S. aureus RN4220 growth, OD600, 16 h; inhibition, % (no concentration beside the values); 330,000 compounds, 0.33% hits; AID 1259311; in the data active = inhibition above about 85%;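 note: plate controls were untreated cells for no effect and reference antibiotic for full effect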
RecA splice inh: inhibitors of M. tuberculosis RecA intein splicing; cell-free RecA intein splicing, fluorescence; 290,000 compounds, 0.75% hits; inhibition, % (no concentration beside the values); P9WHJ3; in the data active = inhibition above about 30%;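 note: 0% = vehicle wells and 100% = reference inhibitor control wells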
Sa ugtP lethal: growth inhibition of S. aureus ugtP deletion strain; growth inhibition, % (concentration not given with the values); S. aureus RN4220 ugtP deletion, OD600 growth, 16 h; AID 1259309; 330,000 compounds, 0.54% hits; in the data active = growth inhibition above about 68%;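 note: plate controls were untreated wells for no effect and antibiotic for full effect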
CCHFV vOTU inh: blocks the CCHF virus ovarian tumor domain protease; 370,000 compounds, 0.55% hits; AID 651958; inhibition, % at 11.5 µM; CCHFV vOTU protease, Pep-AMC fluorescence; in the data active = inhibition above about 30%; note: 0% = vehicle wells with enzyme and 100% = no enzyme wells
An asterisk follows results filed as active.

Screening O=c1cc2c(nn1Cc1ccc(Cl)cc1)-c1ccccc1CC2 returned BJeLR lethal -14, Mtb hypoxia rep 8, RN4220 kill 0, RecA splice inh 4, Sa ugtP lethal -14 and CCHFV vOTU inh 33*.
Screening Cc1ccc(NC(=O)Nc2ccno2)cc1 returned BJeLR lethal -11, Mtb hypoxia rep 89*, RN4220 kill -2, RecA splice inh 0, Sa ugtP lethal 2 and CCHFV vOTU inh 9.
For O=C(C[n+]1cc(-c2ccccc2)n2c1CCCCC2)c1ccc(Cl)cc1 the results were BJeLR lethal 4, Mtb hypoxia rep -1, RN4220 kill -3, RecA splice inh 1, Sa ugtP lethal -14 and CCHFV vOTU inh -7.
`O=C(Cc1c[nH]c2ccccc12)Nc1ccc(Nc2cccnc2)c(-c2ccc(F)c(F)c2)c1` gave CCHFV vOTU inh 9.
For O=[N+]([O-])c1ccc(OCc2cn(C(CO)c3ccccc3)nn2)c(Br)c1 (configuration not stated) the results were Mtb hypoxia rep 10, RN4220 kill 11 and Sa ugtP lethal 12.
Screening CC(C)n1c(C=CC(O)CC(O)CC(=O)O)c(-c2ccc(F)cc2)c2ccccc21 (configuration not stated) returned Mtb hypoxia rep -8, RN4220 kill 6 and Sa ugtP lethal -8.
COc1cc(SC)ccc1C(=O)Nc1nc2ccccc2[nH]1 was read as BJeLR lethal 121*, RecA splice inh 2 and CCHFV vOTU inh -58.
Screening CCOC(=O)CSCC(=O)N1N=C(c2cccs2)CC1c1ccc(F)cc1 (configuration not stated) returned BJeLR lethal 0, Mtb hypoxia rep 8, RN4220 kill 1, RecA splice inh 32*, Sa ugtP lethal -4 and CCHFV vOTU inh 13.
Screening COc1ccc2c(c1)N(C)/C(=C/c1cccc[n+]1C)S2 returned BJeLR lethal -2, Mtb hypoxia rep 0, RN4220 kill 21, RecA splice inh -2, Sa ugtP lethal 90* and CCHFV vOTU inh -6.
Cc1ccc(C(=O)CC(=O)c2ccc(C(C)(C)C)cc2)cc1 was read as BJeLR lethal -11, Mtb hypoxia rep 7, RN4220 kill -12, Sa ugtP lethal 28 and CCHFV vOTU inh 0.
For Cc1ccc(C(C)C)c(OCCNC(=O)c2ccccc2O)c1 the results were BJeLR lethal -14, Mtb hypoxia rep 2, RN4220 kill 24, RecA splice inh 10, Sa ugtP lethal 24 and CCHFV vOTU inh 4.
`COc1ccc(-c2ccc3c(c2)C2CC3CCN2Cc2ccc(OC(F)(F)F)cc2)cc1` (configuration not stated) gave Mtb hypoxia rep -13, RN4220 kill -3, Sa ugtP lethal 89* and CCHFV vOTU inh -5.
`COc1cc(C(=O)OC(C)C(=O)NC(=O)NC2CCCCC2)ccc1OC(F)F` (configuration not stated) gave Mtb hypoxia rep 4, RN4220 kill 52, Sa ugtP lethal 91* and CCHFV vOTU inh 12.
Cc1sc2ncnc(N/N=C/c3ccccc3O)c2c1C was read as BJeLR lethal 81*, RecA splice inh -5 and CCHFV vOTU inh 16.
`COc1nc(Nc2nc3ccccc3c(=O)[nH]2)nc2ccc(C)cc12` gave BJeLR lethal 41, Mtb hypoxia rep 12, RN4220 kill 100*, RecA splice inh 0, Sa ugtP lethal 100* and CCHFV vOTU inh 1.
`CCOC(=O)C1=C(C)N[C@@]2(O)c3ccccc3C(=O)[C@@]12O` gave BJeLR lethal -9, RN4220 kill 1, RecA splice inh 7, Sa ugtP lethal 6 and CCHFV vOTU inh 22.
